From PubChem BioAssay
Records with an inconclusive call do not appear. Activity calls are given as the source filed them.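 Rule for the calls, unless noted: active = viability increase at or above a cutoff of the median across tested compounds plus 3 SD (cut at about 8.5% in these data, passing the limit was not always enough); inconclusive = some gains above the cutoff, reason not given; inactive = the rest.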

How the values were obtained:
[1] = reducers of endogenous Her2 protein level, primary screen, SKBR3 breast tumor cells, AlphaScreen, ATP viability (AID 461;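 active = Her2 level under about 52% in both replicate screens, with viability over 70% of control, limit read from the data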;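 for Her2 level: lower value means less Her2 protein in the cells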;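 for viability: percent of carrier control wells set as 100% viability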); settings: 18-24 h, measured here: SKBR3 viability, ATP luminescence, at 10 µM
[2] = molecular target: Receptor tyrosine-protein kinase erbB-2 (Homo sapiens) (UniProt P04626); experiment: as above; settings: 18-24 h, at 10 µM, stronger effect = lower value
[3] = SK-BR-3 cell growth inhibitors, pilot screen, 24 h, human (AID 572;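 active = viability at or below 10% of carrier control in both of two separate runs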;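 note: compound exposure lasted between 18 and 24 h rather than exactly 24 h; 100% = carrier-treated control wells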); settings: SK-BR-3 viability, CellTiter-Glo luminescence, at 10 µM, stronger effect = lower value
[4] = HUVEC growth inhibition – cell-based, human, primary screen (AID 575;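 active = viability at or below 30% in both replicate assays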;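 note: 100% = median of untreated cell wells with 0.1% DMSO on each plate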); settings: HUVEC proliferation, CellTiter-Glo luminescence, 72 h; at 10 µM; stronger effect = lower value
[5] = growth inhibitors of H69AR lung tumor, primary screen, human, duplicate replicates (AID 580;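 active = viability at or under a set limit in both replicates, limit being median viability minus 3 SD, cut at about 48% in these data, passing the limit was not always enough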;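 note: 100% = mean luminescence of untreated wells and 0% = no signal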); settings: H69AR lung tumor cells viability, ATP luminescence, 72 h; at 10 µM; stronger effect = lower value
[6] = reversal of MRP1-mediated doxorubicin resistance, pilot screen, H69AR cells, doxorubicin co-treatment (AID 601;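 active = viability loss from added drug above about 55%, and viability with drug at most 40%, in both replicates, limit read from the data, passing the limit was not always enough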); settings: CellTiter-Glo, 72 h, at 10 µM; for differential viability (reversal): stronger effect = higher value
[7] = 384-well plate pilot, post-Golgi transport modulator project, inhibition of yeast transport mutant growth (AID 636; in the data active = inhibition above about 31%); settings: absorbance 615 nm, about 18 h, stronger effect = higher value
[8] = growth suppression of yeast trafficking mutant, preliminary HTS, modulators of trafficking downstream of Golgi apparatus project, 1536-format plate, OD 615 nm (AID 637; in the data active = inhibition above about 30%); settings: yeast transport mutant growth, absorbance 615 nm, 18 h; stronger effect = higher value
[9] = OD615 S. cerevisiae growth inhibition, permissive medium, pilot counter-assay, permissive growth control for S. cerevisiae lifespan shortening project (AID 705;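 active = growth inhibition above 25% in both replicates, a cutoff set 3 SD above the mean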); settings: OD615, 24 h, at 10 µM, stronger effect = higher value
[10] = Restrictive medium S. cerevisiae growth inhibition, OD615, pilot screen of yeast lifespan reduction project, restrictive growth control (AID 706;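 active = growth inhibition above a set limit, 3 SD over mean compound inhibition, in both replicates, cut at about 43% in these data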;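 note: modified DeaD lifespan yeast strain shifted to restrictive glucose medium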); settings: OD615, 48 h, at 10 µM, stronger effect = higher value
[11] = viability gain of MRP-1-high H69AR cells under doxorubicin, pilot screen, MRP-1 activator project, CellTiter-Glo, duplicate (AID 807); settings: H69AR viability with doxorubicin, CellTiter-Glo luminescence; at 10 µM; stronger effect = higher value;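 note: compound pretreatment 18-22 h then 72 h combined with doxorubicin; 0% = doxorubicin alone and 100% = vehicle without doxorubicin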
[12] = growth suppression of beta-catenin knockout HCT116, pilot screen, human colon tumor cells (AID 823;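 active = cell viability at or below a set limit in both duplicate runs, the limit being the all-compound median minus 4 SD, cut at about 23% in these data, passing the limit was not always enough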;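 note: 0% = wells killed by 20 µM Hyamine and 100% = untreated DMSO cell wells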); settings: CellTiter-Glo, 60 h, at 10 µM, stronger effect = lower value
[13] = growth suppression of PTEN-deleted HCT116, pilot screen, cell-based, HCT116 clonal line, CellTiter-Glo (AID 824;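 active = viability at or below 27.92% in each of two runs, the all-compound median minus 4 SD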;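 note: 0% = 20 µM Hyamine control and 100% = vehicle cell control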); settings: 60 h, at 10 µM, stronger effect = lower value
[14] = inhibitors of the yeast RAM network, pilot screen, dse1pr::URA3 reporter, 5-FOA selection (AID 869;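 active = inhibition over a set limit, the all-compound mean plus 3 SD, in both replicate runs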;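 note: 0% = DMSO wells with no growth and 100% = 10 µM 1-NA-PP1 with full growth; RAM network block rescues cells from 5-FOA so hits raise OD615 growth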); settings: S. cerevisiae dse1pr::URA3 5-FOA growth, OD615, 2 d; at 10 µM; stronger effect = higher value; strain carries analog-sensitive mutant Cbk1 kinase
[15] = RAM signaling pathway blockade in yeast – S. cerevisiae, Pdr1DBD-CYC8 efflux-inhibited sensitized strain, primary screen (AID 1298;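 active = RAM network inhibition above 8.4% in each of two replicates, 3 SD over the compound average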;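 note: 0% = DMSO untreated cells without growth and 100% = 10 µM 1-NA-PP1 full growth; higher means more yeast growth rescued from 5-FOA killing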); settings: S. cerevisiae cbk1-as DSE1-URA3 strain, 5-FOA growth OD615, 2 d; at 50 µM; stronger effect = higher value
[16] = H69AR cells + 2 uM doxorubicin, measured here: viability with 2 uM doxorubicin, stronger effect = lower value
[17] = H69AR cells, compound alone cytotoxicity

Sequence of Receptor tyrosine-protein kinase erbB-2 (Homo sapiens) (P04626 whole entry, looked up): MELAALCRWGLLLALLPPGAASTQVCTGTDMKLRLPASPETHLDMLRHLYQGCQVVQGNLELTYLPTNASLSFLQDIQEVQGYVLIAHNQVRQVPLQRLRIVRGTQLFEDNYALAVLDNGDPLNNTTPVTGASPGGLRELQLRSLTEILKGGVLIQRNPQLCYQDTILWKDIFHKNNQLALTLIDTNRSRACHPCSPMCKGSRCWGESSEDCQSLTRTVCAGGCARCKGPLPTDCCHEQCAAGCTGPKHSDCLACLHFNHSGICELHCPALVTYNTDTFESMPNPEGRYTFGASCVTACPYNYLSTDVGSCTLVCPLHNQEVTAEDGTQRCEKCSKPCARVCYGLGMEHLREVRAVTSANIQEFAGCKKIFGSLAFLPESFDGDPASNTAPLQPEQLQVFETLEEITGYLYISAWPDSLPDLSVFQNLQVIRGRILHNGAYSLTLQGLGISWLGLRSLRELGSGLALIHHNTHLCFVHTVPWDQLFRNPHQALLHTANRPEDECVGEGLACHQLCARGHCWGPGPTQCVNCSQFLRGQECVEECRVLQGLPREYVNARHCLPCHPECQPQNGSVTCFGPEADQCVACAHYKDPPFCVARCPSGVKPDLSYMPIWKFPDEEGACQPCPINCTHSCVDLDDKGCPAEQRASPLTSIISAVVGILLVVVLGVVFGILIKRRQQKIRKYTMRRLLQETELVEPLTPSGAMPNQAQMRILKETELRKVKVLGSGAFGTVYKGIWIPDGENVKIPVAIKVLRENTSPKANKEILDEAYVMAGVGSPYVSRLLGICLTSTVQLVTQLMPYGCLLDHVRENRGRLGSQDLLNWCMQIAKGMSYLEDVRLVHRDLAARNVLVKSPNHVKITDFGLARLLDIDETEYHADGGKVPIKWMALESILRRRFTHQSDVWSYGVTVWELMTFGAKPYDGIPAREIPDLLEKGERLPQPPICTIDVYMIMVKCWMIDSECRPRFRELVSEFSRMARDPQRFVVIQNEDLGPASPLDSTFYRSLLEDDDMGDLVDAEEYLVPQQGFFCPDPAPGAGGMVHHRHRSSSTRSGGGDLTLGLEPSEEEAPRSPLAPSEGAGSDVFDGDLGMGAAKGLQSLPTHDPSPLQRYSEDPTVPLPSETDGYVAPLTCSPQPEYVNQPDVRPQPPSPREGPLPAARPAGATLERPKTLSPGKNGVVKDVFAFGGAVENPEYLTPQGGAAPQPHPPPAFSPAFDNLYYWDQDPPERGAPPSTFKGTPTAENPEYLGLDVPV

Compound | viability [1] [%] | Her2 level [2] | viability [3] | viability [4] | viability [5] | differential viability (reversal) ([6]; H69AR cells + 2 uM doxorubicin) | viability [6, 16] [%] | viability [6, 17] [%] | inhibition [7] | inhibition [8] | growth inhibition [9] | growth inhibition [10] | viability increase [11] | viability [12] | viability [13] | inhibition [14] | RAM network inhibition [15]
CCCOc1ccc2ccccc2c1/C=N/n1cnnc1 | 93 | 91% (inactive) | 93% (inactive) | 66.7% (inactive) | 72.3% (inactive) | 3.08% (inactive) | 69.2 | 72.3 | -3.08% (inactive) | 2.67% (inactive) | -0.81% (inactive) | 6.62% (inactive) | -5.76% (inactive) | 92.4% (inactive) | 80.9% (inactive) | -0.575% (inactive) | -1.74% (inactive)
COC(=O)C(C)Sc1nc2c(c(=O)n1-c1ccccc1)SCC2 (stereo not drawn) | 102 | 77.5% (inactive) | 102% (inactive) | 84.3% (inactive) | 94.9% (inactive) | -12.1% (inactive) | 107 | 94.9 | -6.99% (inactive) | -4.44% (inactive) | -12.1% (inactive) | -4.13% (inactive) | -1.78% (inactive) | 87.1% (inactive) | 90.8% (inactive) | 1.94% (inactive) | 4.56% (inactive)
Cc1[nH]nc2c1C(=O)CC(C)(C)C2 | 95.5 | 100% (inactive) | 95.5% (inactive) | 100% (inactive) | 89% (inactive) | 5.23% (inactive) | 83.7 | 89 | -1.67% (inactive) | -10.3% (inactive) | 2.65% (inactive) | -3.72% (inactive) | -4.31% (inactive) | 95.8% (inactive) | 94% (inactive) | 1.44% (inactive) | 1.23% (inactive)
CC(C)Sc1nc2c(c(=O)n1-c1ccc(F)cc1)SCC2 | 114 | 124% (inactive) | 114% (inactive) | 87.6% (inactive) | 88.5% (inactive) | 7.33% (inactive) | 81.1 | 88.5 | -4.27% (inactive) | -4.35% (inactive) | -4.45% (inactive) | -19.7% (inactive) | -2.6% (inactive) | 84.6% (inactive) | 87.1% (inactive) | 0.61% (inactive) | 7.83% (inactive)
Cc1cc2ncc(-c3ccc(Cl)cc3)c(N)n2n1 | 83 | 114% (inactive) | 83% (inactive) | 69.6% (inactive) | 82.7% (inactive) | -0.45% (inactive) | 83.1 | 82.7 | -4.93% (inactive) | -0.5% (inactive) | -12.6% (inactive) | -0.665% (inactive) | -4.85% (inactive) | 88% (inactive) | 85.4% (inactive) | 1.27% (inactive) | 1.2% (inactive)
O=C1c2ccccc2C(=O)N1C/C=C/CN1C(=O)c2ccccc2C1=O | 85 | 91.5% (inactive) | 85% (inactive) | 86.5% (inactive) | 82.8% (inactive) | -9.46% (inactive) | 92.3 | 82.8 | -3.46% (inactive) | -0.33% (inactive) | 2.25% (inactive) | -1.58% (inactive) | -1.04% (inactive) | 90.3% (inactive) | 102% (inactive) | 3.1% (inactive) | 4.65% (inactive)
Cc1ccc(N2CCN(S(=O)(=O)N(C)C)CC2)c(C)c1 | 98.5 | 116% (inactive) | 98.5% (inactive) | 90.6% (inactive) | 83.5% (inactive) | -9.57% (inactive) | 93.1 | 83.5 | 1.73% (inactive) | 1.17% (inactive) | -11.1% (inactive) | -7.42% (inactive) | 0.57% (inactive) | 90.6% (inactive) | 88.1% (inactive) | 2.69% (inactive) | 6.03% (inactive)
O=C(NCCN1CCOCC1)c1ccc2c(c1)N(Cc1ccccc1F)C(=O)CS2 | 94 | 100% (inactive) | 94% (inactive) | 95% (inactive) | 92.6% (inactive) | -7.79% (inactive) | 100 | 92.6 | -6.4% (inactive) | 1.59% (inactive) | 7.73% (inactive) | 7.02% (inactive) | 1.73% (inactive) | 102% (inactive) | 102% (inactive) | 1.9% (inactive) | 1.89% (inactive)
CCOC(=O)N1CCN(C(=O)c2c(-c3ccccc3)noc2C)CC1 | 78 | 104% (inactive) | 78% (inactive) | 96.6% (inactive) | 95.2% (inactive) | 5.67% (inactive) | 89.5 | 95.2 | -6.67% (inactive) | -2.5% (inactive) | -9.5% (inactive) | -0.595% (inactive) | -2.25% (inactive) | 104% (inactive) | 87.6% (inactive) | 3% (inactive) | 4.25% (inactive)
